# Assay outcomes from PubChem BioAssay.
# MBD2 inh: MBD2-methylated oligo binding inhibition | Q9UBB5 | TR-FRET, MBD2 binding to methylated oligonucleotide | inhibition, % at 4.4 µM | 0.31% of 370,000 active | AID 686964; in the data active = inhibition above about 13%
# PRMT1 FP inh: blocks human protein arginine methyltransferase 1; Q99873; recombinant PRMT1, activity-based probe fluorescence polarization; inhibition, % at 2.79 µM; 1.3% of 370,000 active; AID 652257;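 active = inhibition above about 21% made by adding two undisclosed values, limit read from the data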
# Target sequence (Q99873 whole entry, looked up): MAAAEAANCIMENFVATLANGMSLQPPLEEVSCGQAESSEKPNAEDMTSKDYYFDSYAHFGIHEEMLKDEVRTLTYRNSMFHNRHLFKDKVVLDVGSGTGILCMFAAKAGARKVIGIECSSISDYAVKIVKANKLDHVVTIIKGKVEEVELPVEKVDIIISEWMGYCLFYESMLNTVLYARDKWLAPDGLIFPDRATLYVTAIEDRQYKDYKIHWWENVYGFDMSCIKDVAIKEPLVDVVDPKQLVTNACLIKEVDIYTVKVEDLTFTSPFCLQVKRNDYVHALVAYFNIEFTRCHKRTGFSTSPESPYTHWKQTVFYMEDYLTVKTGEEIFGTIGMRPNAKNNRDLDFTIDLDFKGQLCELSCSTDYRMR
# UHRF1 binding: human UHRF1 methylated DNA binding inhibitors. Q96T88. UHRF1 binding to methylated oligo, TR-FRET. inhibition, % at 4.4 µM. 0.75% of 370,000 active. AID 687016; in the data active = inhibition above about 21%;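 note: UHRF1 SRA domain binding a hemimethylated CpG hairpin DNA probe; 0% = median of test compound wells and 100% = reference inhibitor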
# LEDGF integ inh: blocks HIV-1 LEDGF/p75-dependent DNA integration; TR-FRET IN-LEDGF/p75 DNA integration, Eu/Cy5; inhibition, % at 3.7 µM; 0.64% of 370,000 active; AID 743269;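 active = inhibition above the screen-wide mean plus 3 SD, cut at about 13% in these data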;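 note: signal is the Cy5 over europium emission ratio at 671 and 618 nm; 0% = plate median of compound wells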
# Starred values were filed as active, the others as inactive; ! = not active in a repeat. An excerpt weighted towards active compounds, which were near 2.5% of everything screened.
SMILES,MBD2 inh,PRMT1 FP inh,UHRF1 binding,LEDGF integ inh
COc1ccc(-c2nc3c(-c4ccc(F)cc4)cnn3cc2C)cc1F,-5,-6,3,10
CCn1cc(C2C(C(=O)Nc3cc(C)ccn3)=C(C)NC3=C2C(=O)CC(C)(C)C3)c(C)n1 (stereo not given),13,2,26*,-2
CC(C)CCNC(=O)C(NS(=O)(=O)c1ccc2c(c1)c(=O)n(C)c(=O)n2C)c1ccccc1 (stereo not given),0,21*,0,-5
C[C@H](CO)N1C[C@H](C)[C@@H](CN(C)C(=O)C2CC2)OCc2cnnn2CCCC1=O,-1,0,1,0
CC(=O)N1N=C(c2cccs2)CC1c1ccco1 (stereo not given),4,-3,-1,-4
C[C@H]1CN([C@@H](C)CO)C(=O)CCCn2nncc2CO[C@@H]1CN(C)C(=O)Cc1ccccc1,-3,0,-1,1
CCOc1ccc2nc(N3C(=O)C(O)=C(C(=O)c4ccco4)C3c3ccco3)sc2c1 (stereo not given),-4,18,7,18*
Cc1ccc(Cc2c(-c3ccc(Cl)cc3)nc3cc(C)ccn23)cc1,1,-2,22*,4
Cc1oc2c(O)c(O)ccc2c(=O)c1-c1ccccc1,2,19,3,-11
Cc1ccnc2nc(C(=O)OCC(=O)NC(=O)NCc3ccco3)nn12,-1,1,1,1
O=[N+]([O-])c1ccc(SCCc2ccncc2)cc1,6,24*!,-2,-2
Fc1ccccc1N=C1NN=C(c2ccccc2)CS1,1,10,-5,-3
Cc1cc(C)c(C)c(S(=O)(=O)NCC(=O)Nc2ccc(F)cc2)c1C,-1,0,2,-3
O=C(NCc1ccco1)c1cccc2c1C(=O)c1ccc(/C=C/c3ccccc3)cc1S2(=O)=O,-5,29*,0,6
Cc1n[nH]c(C)c1CCC(=O)N/N=C/C=C/c1ccccc1,-3,-2,88*,-3
CC(C)(C)c1ccc(S(=O)(=O)NNC(=O)C2CCN(Cc3cccc(F)c3)CC2)cc1,-3,-2,24*,-1
O=C(O)CSc1c2ccccc2cc2ccccc12,-3,31*,-10,0
CCC(=O)c1ccc(OCC(O)Cn2c(C)nc3ccccc32)cc1 (stereo not given),7,4,6,-3
C=CCN1[C@@H](C)[C@H](c2ccccc2)Oc2cccc(N3CCCC(C)C3)c2S1(=O)=O (stereo not given in full),7,-1,23*,-1
COc1cccc(N2CCN(S(=O)(=O)c3cn(C)cn3)CC2)c1,4,1,2,-2
O=C(Nc1ccc(F)c(F)c1)C1CCN(S(=O)(=O)c2cccs2)CC1,4,1,31*,-8
COc1cc(C(=O)Nc2nc(C)c(Cc3ccc4c(c3)OCO4)s2)cc(OC)c1OC,5,23*,9,1
O=C(NC1CC[C@@]23CCCN2C(=O)CCC[C@H]3C1)c1ccccc1 (stereo not given in full),-3,-3,0,0
COC(=O)c1cc2c(c3c4cc(C)ccc4n(S(=O)(=O)c4ccc(C)cc4)c13)C(=O)N(Cc1ccc(N(C)C)cc1)C2,-1,4,-2,0
O=C(c1ccccc1)C(Sc1ncn[nH]1)c1ccccc1 (stereo not given),2,23*,1,0
SMILES,MBD2 inh,PRMT1 FP inh,UHRF1 binding,LEDGF integ inh
COc1ccccc1-c1ccc(/C=C2/C=C(C)OC2=O)o1,1,19,-3,10
COC(=O)C1CCN(c2ccc(Cl)nn2)CC1,6,-1,1,-5
CCc1nc2ccc(C(=O)NCCCn3ccnc3)cn2c1N(C)Cc1ccc(Cl)cc1,-3,3,-1,2
O=C(CCc1ccccc1)N[C@H]1[C@H](OC(=O)c2cnccn2)CCC[C@@]12C(=O)N(Cc1ccccc1)c1ccccc12,0,-2,-2,5
CCOC(=O)c1ccc(NC(=S)NCc2ccco2)cc1,-7,0,-1,6
CC(=O)c1ccc(OCC(=O)Nc2c(C)nn(-c3ccccc3)c2C)cc1,3,4,0,-3
COc1ccc(CCNCC2C(Oc3ccc(Cl)cc3)C(=O)N2c2ccccc2C)cc1OC (stereo not given),10,0,23*,-4
O=C1C(SCCO)=C(SCCO)C(=O)c2ccccc21,-9,98*,-9,29*
COCC(=O)N(C)C[C@H]1N[C@@](C)(C(=O)OC)[C@H]2C(=O)N(Cc3ccccc3)C(=O)[C@@H]12,-4,-1,1,1
C[C@H](CO)N1C[C@H](C)[C@@H](CN(C)C(=O)Nc2ccccc2)Oc2ncc(C#CC3CCCCC3)cc2C1=O,5,0,22*,1
CCOc1cc(N2CCOCC2)c(OCC)cc1NC(=O)COC(=O)c1ccc(OC)c([N+](=O)[O-])c1,2,-4,0,0
CN(CC(=O)Nc1ccc(Cl)c(C(F)(F)F)c1)S(=O)(=O)c1cnc[nH]1,-2,2,1,0
Cc1ccc(C)c(N2CCN(C(=O)c3cc4sccc4n3C)CC2)c1,-6,22*,-1,3
COc1ccc(/C=C/c2nc(-c3ccccc3O)n(-c3ccccc3)n2)cc1,7,-1,0,0
CCCCn1nnnc1C1(C)CCC(=O)N1CCc1ccc(OC)c(OC)c1 (stereo not given),2,-1,0,0
CCN=C1S/C(=C\c2ccc(OCC)c(OC)c2)C(=O)N1CC,10,3,8,-3
O=C(Cn1cc(COc2c(Br)cc(F)cc2Br)nn1)c1ccc(O)cc1,13,2,21*,3
O=C1C(=O)N(c2nccs2)C(c2ccccc2F)/C1=C(\O)c1ccc2c(c1)OCCO2 (stereo not given),9,7,23*,4
O=C(OCCOc1cccc(Cl)c1)C1CCN(S(=O)(=O)c2ccccc2)CC1,-3,-6,1,1
COc1ccc(NC(=O)CSc2nnc(-c3ccccc3C)n2N)cc1,8,21*,-1,-1
COc1ccc(Cl)cc1Cn1c(C)c(C(=O)NCc2ccc3c(c2)OCCO3)sc1=O,-4,2,43*,2
Cc1cc(C)cc(Cn2cc(CN3CC(N4CCCC4)CS3(=O)=O)nn2)c1 (stereo not given),-4,0,6,4
O=C(Cc1ccccc1)N/N=C/c1cc(Br)cc(Cl)c1O,1,0,58*,-6
Cn1cc(CN2CCN(CC(C)(C)C)C(CCO)C2)c2ccccc21 (stereo not given),2,-10,1,1
Cc1cccc(N(C(=O)c2snc(C(N)=O)c2N)C(C(=O)NC2CCCC2)c2ccc(C)o2)c1 (stereo not given),2,1,70*,-2
C=CCN1C(C(=O)OC)CN(Cc2cn(Cc3ccc(Cl)cc3)nn2)CCS1(=O)=O (stereo not given),2,0,16,4
Cc1cc(C)cc(Cn2cc(CN3CC(N4CCN(C)CC4)CS3(=O)=O)nn2)c1 (stereo not given),5,2,24*,-1
CCc1ccc(S(=O)(=O)Nc2cc(SCC(=O)O)c(O)c3ccccc23)cc1,-7,77*,-3,6
